In publication PMC9911399, “Two distinct binding modes provide the RNA-binding protein RbFox with extraordinary sequence specificity”:
Substitutions are numbered along the chain they refer to; changes in the protein carry UniProt numbers. In all, about 16,000 sequences were measured (“ka relative to ugcaugu”: median about 0.096, highest 2% from about 0.35 on). Many of the other results were omitted from the sample, so the highest values are more common in it than they were.

B1: CGUAUUA (DNA:RNA)
RNA: GGGAGACCGGAAUUCAGAUUGUCCCGUAUUAUUAAAUCCCGUCGUAGCCACCA
DNA 1: CAATCTGAATTCCGGTCTCCC
DNA 2: TGGTGGCTACGACGGGATT
B2: AUGUGAG (DNA:RNA)
RNA: GGGAGACCGGAAUUCAGAUUGUCCAUGUGAGUUAAAUCCCGUCGUAGCCACCA
DNA 1: CAATCTGAATTCCGGTCTCCC
DNA 2: TGGTGGCTACGACGGGATT
B3: GAUAGGC (DNA:RNA)
RNA: B1 RNA with C25G, G26A, U29G, U30G, A31C
DNA 1: CAATCTGAATTCCGGTCTCCC
DNA 2: TGGTGGCTACGACGGGATT
B4: AAGUUCU (DNA:RNA)
RNA: B2 RNA with U26A, G29U, A30C, G31U
DNA 1: CAATCTGAATTCCGGTCTCCC
DNA 2: TGGTGGCTACGACGGGATT
B5: CGUGAUC (DNA:RNA)
RNA: B1 RNA with A28G, U29A, A31C
DNA 1: CAATCTGAATTCCGGTCTCCC
DNA 2: TGGTGGCTACGACGGGATT
B6: UGAUCUG (DNA:RNA)
RNA: B2 RNA with A25U, U26G, G27A, G29C, A30U
DNA 1: CAATCTGAATTCCGGTCTCCC
DNA 2: TGGTGGCTACGACGGGATT
B7: UGUGAUG (DNA:RNA)
RNA: B1 RNA with C25U, A28G, U29A, A31G
DNA 1: CAATCTGAATTCCGGTCTCCC
DNA 2: TGGTGGCTACGACGGGATT
B8: UGUGAUC (DNA:RNA)
RNA: B1 RNA with C25U, A28G, U29A, A31C
DNA 1: CAATCTGAATTCCGGTCTCCC
DNA 2: TGGTGGCTACGACGGGATT
B9: UGUGUGA (DNA:RNA)
RNA: B1 RNA with C25U, A28G, U30G
DNA 1: CAATCTGAATTCCGGTCTCCC
DNA 2: TGGTGGCTACGACGGGATT
B10: CGUGAUG (DNA:RNA)
RNA: B1 RNA with A28G, U29A, A31G
DNA 1: CAATCTGAATTCCGGTCTCCC
DNA 2: TGGTGGCTACGACGGGATT
B11: GCGAGGG (DNA:RNA)
RNA: B2 RNA with A25G, U26C, U28A, A30G
DNA 1: CAATCTGAATTCCGGTCTCCC
DNA 2: TGGTGGCTACGACGGGATT
B12: GUCAGAC (DNA:RNA)
RNA: B2 RNA with A25G, G27C, U28A, G31C
DNA 1: CAATCTGAATTCCGGTCTCCC
DNA 2: TGGTGGCTACGACGGGATT
B13: CAAGAAC (DNA:RNA)
RNA: B2 RNA with A25C, U26A, G27A, U28G, G29A, G31C
DNA 1: CAATCTGAATTCCGGTCTCCC
DNA 2: TGGTGGCTACGACGGGATT
B14: UCGGUAA (DNA:RNA)
RNA: B2 RNA with A25U, U26C, U28G, G29U, G31A
DNA 1: CAATCTGAATTCCGGTCTCCC
DNA 2: TGGTGGCTACGACGGGATT
B15: CUCCUAG (DNA:RNA)
RNA: B2 RNA with A25C, G27C, U28C, G29U
DNA 1: CAATCTGAATTCCGGTCTCCC
DNA 2: TGGTGGCTACGACGGGATT
B16: AUUGUGA (DNA:RNA)
RNA: B1 RNA with C25A, G26U, A28G, U30G
DNA 1: CAATCTGAATTCCGGTCTCCC
DNA 2: TGGTGGCTACGACGGGATT
B17: GUAUCUC (DNA:RNA)
RNA: B2 RNA with A25G, G27A, G29C, A30U, G31C
DNA 1: CAATCTGAATTCCGGTCTCCC
DNA 2: TGGTGGCTACGACGGGATT
B18: GUGUAUC (DNA:RNA)
RNA: B2 RNA with A25G, G29A, A30U, G31C
DNA 1: CAATCTGAATTCCGGTCTCCC
DNA 2: TGGTGGCTACGACGGGATT
B19: UUGUAUC (DNA:RNA)
RNA: B2 RNA with A25U, G29A, A30U, G31C
DNA 1: CAATCTGAATTCCGGTCTCCC
DNA 2: TGGTGGCTACGACGGGATT
B20: UAUCUUG (DNA:RNA)
RNA: B1 RNA with C25U, G26A, A28C, A31G
DNA 1: CAATCTGAATTCCGGTCTCCC
DNA 2: TGGTGGCTACGACGGGATT
B21: CCGUAUC (DNA:RNA)
RNA: B2 RNA with A25C, U26C, G29A, A30U, G31C
DNA 1: CAATCTGAATTCCGGTCTCCC
DNA 2: TGGTGGCTACGACGGGATT
B22: GCGUAUC (DNA:RNA)
RNA: B2 RNA with A25G, U26C, G29A, A30U, G31C
DNA 1: CAATCTGAATTCCGGTCTCCC
DNA 2: TGGTGGCTACGACGGGATT

These binders were tested against T1, RBFOX1 RRM RbFoxmut (Fox-RRM*) (Homo sapiens, UniProt Q9NWB1 109-208, R118D;E147R;N151S;E152T) (assay: EMSA; HiTS-Eq, 1 nM pool, 10 min; buffer printed only for the single-RNA assays: 10 mM Tris pH 7.5, 150 mM NaCl, 3.4 mM EDTA, 0.001% NP-40, 30 C). Conditions: tags: His6 N-terminal (pET28a); label: 5' 32P.
T1 sequence: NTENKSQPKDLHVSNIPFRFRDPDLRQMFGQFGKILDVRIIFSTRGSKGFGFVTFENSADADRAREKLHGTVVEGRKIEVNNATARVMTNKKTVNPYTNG
Summary of the method: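 Purified RbFox RRM, wild type or mutant, was incubated for 10 min in 50 µL with 1 nM of a 5′-radiolabelled RNA pool carrying 7 randomized nucleotides, whose flanks were annealed to DNA oligonucleotides, over a series of increasing protein concentrations. Unbound RNA was resolved on 8% native PAGE, cut out, reverse-transcribed, barcoded by PCR and sequenced on an Illumina HiSeq 2500. Relative association constants were derived from changes in read counts for each RNA species versus the control reaction and normalised to the cognate motif.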
B1 was tested, and the binding signal was 0.126 KA relative to UGCAUGU.
For B2, the binding signal was 0.17 KA relative to UGCAUGU.
B3 was tested, and the binding signal was 0.0824 KA relative to UGCAUGU.
B4 was tested, and the binding signal was 0.0763 KA relative to UGCAUGU.
B5 was tested, and the binding signal was 0.118 KA relative to UGCAUGU.
B6 was tested, and the binding signal was 0.0664 KA relative to UGCAUGU.
For B7, the binding signal was 1.01 KA relative to UGCAUGU.
For B8, the binding signal was 0.395 KA relative to UGCAUGU.
In the case of B9, the binding signal is reported as 0.209 KA relative to UGCAUGU.
With B10 the binding signal was 0.268 KA relative to UGCAUGU.
For B11, the binding signal was 0.0739 KA relative to UGCAUGU.
B12 was tested, and the binding signal was 0.0721 KA relative to UGCAUGU.
In the case of B13, the binding signal is reported as 0.106 KA relative to UGCAUGU.
For B14, the binding signal was 0.133 KA relative to UGCAUGU.
In the case of B15, the binding signal is reported as 0.0819 KA relative to UGCAUGU.
For B16, the binding signal was 0.0934 KA relative to UGCAUGU.
With B17 the binding signal was 0.0751 KA relative to UGCAUGU.
In the case of B18, the binding signal is reported as 0.424 KA relative to UGCAUGU.
In the case of B19, the binding signal is reported as 0.523 KA relative to UGCAUGU.
With B20 the binding signal was 0.0958 KA relative to UGCAUGU.
For B21, the binding signal was 0.163 KA relative to UGCAUGU.
In the case of B22, the binding signal is reported as 0.194 KA relative to UGCAUGU.
